This is an account of results in PubChem BioAssay (NCI).

Molecules are shown by their SMILES. This is part of a sample that, as a whole, favours compounds with a hit. Of some 83,000 tested, about 20% had one in any assay.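 Cell lines were cultured in 96-well plates, exposed to a single compound concentration, and assessed for percent growth 48 hours later.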 Activity calls are given as the source filed them. Rule for the calls: active = growth percent below 10; inactive = the rest.

The test has as its system HL-60(TB) leukemia. The experiment in a line: NCI-60 one-dose screen, 48 h (100 = growth as untreated, 0 = no growth, -100 = all killed). Particulars: 10 µM unless noted.
For the compound `COc1cc2c(cc1OC)C(=O)/C(=C/c1cc(-c3ccc4c(c3)OCO4)n[nH]1)C2`, the growth is -43.8% (active).

`COc1cccc(-c2ccc3c(c2)NC(=O)/C3=C\c2ccc[nH]2)c1`: the growth was -1.26% (active). On to `Cc1cc(C)on1`, for which the growth was 76.3% (inactive).

In the case of `COc1ccc(S(=O)(=O)N2CC3(COC3)C2)cc1NC(=O)c1[nH]c(C)c2c1CCCCC2=O`, the growth is -11% (active). Regarding `COc1cc(C2C=C(c3ccc(C)cc3)Nc3nc(SC)[nH]c(=O)c32)ccc1Oc1ccnc2cc(Cl)ccc12` (configuration not stated), the growth is 104% (inactive). The value for `CC(=O)N(C(C)=O)c1ccc(C)cc1` was 92.9% (inactive). The value for `Cc1ccc(-n2c3c(c(-c4ccccc4)c2-c2ccccc2)C2=NCCN2C=N3)cc1` was 98.5% (inactive).

`O=c1[nH]n(-c2ccccc2)c(=O)cc1Cl`: the growth is 103% (inactive).

On to `COc1ccc(/C=N/C2=NNC(C)(c3ccccc3O)N2C(Cc2c[nH]c3ccccc23)C(=O)O)cc1` (configuration not stated), for which the growth was -21.9% (active). The value for `COc1ccc(S(=O)(=O)NCCCNc2nccc(-n3ccc4cccnc43)n2)cc1` was 104% (inactive); that for `CC1=C(C(=O)n2c3ccccc3c3ccccc32)C(c2cccc([N+](=O)[O-])c2)C(C(=O)n2c3ccccc3c3ccccc32)=C(C)N1` was 91% (inactive); that for `Cc1ccc2c(c1)nc(C)n2-c1ncnc2c1CC(C)c1cc(O)ccc1N2C` (configuration not stated) was -5.44% (active).

Regarding `CC1(Cc2ccccc2)CC2=C(C(=O)O1)C(c1ccccc1)NC(=O)N2` (configuration not stated), the growth is -25.1% (active). The value for `CC(=O)O[C@H]1C(=O)[C@@]2(C)[C@H]([C@H](OC(=O)c3ccccc3)[C@]3(O)C[C@H](OC(=O)[C@H](OC(=O)CCC(=O)OC4CCC(S/N=C(N)/N=C(\N)N(C)C)CC4)[C@@H](NC(=O)c4ccccc4)c4ccccc4)C(C)=C1C3(C)C)[C@]1(OC(C)=O)CO[C@@H]1C[C@@H]2O` (some centres not stated) was 7.49% (active); that for `O=C1CCC23OC(c4ccccc4N12)C(O)C(O)C3O` (configuration not stated) was 97% (inactive); that for `O=C1C=C(Cl)C(=O)c2ccccc21` was 57.3% (inactive).

For `COc1cc(Cn2cc3c(c2)-c2onc(CO)c2CC3)cc(OC)c1OC`, the growth is 77.5% (inactive). The result for `CCCCN(CCCC)CCC(C)(O)c1cc2ccccc2c2ccccc12` (configuration not stated) reads 83.7% (inactive); that for `CCN(C(=O)c1cc2ccccc2[nH]1)[C@H]1CCC[C@@H](NCc2ccc(OC)cc2)C1`, 117% (inactive); that for `COc1cccc2cc(-c3cc4ccccc4[nH]3)/c(=N/C(=S)Nc3ccc(C)cc3)oc12`, 98.1% (inactive). The result for `COc1cc2c(c(OC)c1OC)-c1cc(I)c(O)cc1[C@@H](NC(C)=O)CC2` reads 12.7% (inactive). The value for `O=C(COc1ccc(/C=C2\CSc3ccccc3C2=O)cc1)c1ccc(Cl)cc1` was 80% (inactive); that for `C#CCOc1ccc2ncnc(N3CCN(C(=O)CCl)CC3)c2c1` was 73.4% [8.25 µM] (inactive); that for `Cc1ccc(OCCn2c(C)nn(-c3ccc(Cl)cc3)c2=O)cc1` was 114% (inactive). `COC12C=C/C(=C(/C(=O)OCc3ccncn3)C(=O)CCCCCCCCC3(OC)C=C/C(=C(/C(=O)OCc4ccncn4)C(=O)CCCCCCCC1)O3)O2`: the growth is -17.1% (active). The value for `CNC(=O)c1cn2c3c(c(N4CCN(C)CC4)c(F)cc3c1=O)OC[C@@H]2C` was 99.3% (inactive); that for `CN(C)c1ccc(/C=C\c2cccc[n+]2C)cc1` was 27.2% (inactive). The value for `Clc1nccc2c(-c3csc(-c4c[nH]c5ccc(Br)cc45)n3)c[nH]c12` was 9.77% (active); that for `NC(=O)NN=C(C1CC1)C1CC1` was 62.2% (inactive); that for `NC(=S)N/N=C(\c1ccc(Cl)cc1)C1CC1` was 75.7% (inactive).

For `CCN(CC)CCCC(C)Nc1c2ccc(Cl)cc2nc2ccc(OC)cc12` (configuration not stated), the growth is 55.3% (inactive).

With `Cn1cnc(-c2cc3nccc(Oc4ccc(NC(=S)NC(=O)Cc5ccccc5)cc4F)c3s2)c1`, the growth was 80% (inactive).

Take `COc1cc2c(cc1O)CC[C@@H]1[C@@H]2CC[C@]2(C)[C@@H](OCCCN(C)C)CC[C@@H]12`: the growth is -48.5% (active).

Turning to `O=C1c2ccccc2-c2cn(Cc3ccccc3)c3cccc(c23)C1c1cccnc1` (configuration not stated), the growth is 16.3% (inactive). `Cc1nc2ccc(-n3c(-c4ccc(Cl)cc4)nc4ccccc4c3=O)cc2n1Cc1ccccc1`: the growth is 78.2% (inactive). The value for `CC(C)=CCc1cc(O)cc2c1OC(C=C(C)C)C1=C2C(=O)C2=C(C1=O)S(=O)(=O)CCN2` (configuration not stated) was -31.5% (active); that for `CCc1ccc(CNc2ccc(N3CCOCC3)c(C(=O)O)c2)cc1` was 100% (inactive).
